Assay outcomes (PubChem)
Not all results are given here.
aSyn UTR act: Activators working through SNCA 5'UTR binding (MLPCN); activity score, % (tested at 7.5 µM), hits read low; alpha-synuclein 5'UTR reporter, activators screen; 7.1% of 300,000 active; in the data active means activity score below about -60%
An asterisk follows results filed as active.

SMILES	aSyn UTR act
O=C1NC(c2cccnc2)Nc2sc3c(c21)CCCC3 (stereo not drawn)	-98*
O=[N+]([O-])c1ccccc1CNCCc1ccc(F)cc1	-111*
CC12CC[C@H]3[C@@H](CCC4(O)C[C@H](O)CCC34/C=N/NC(=O)c3ccccc3F)C1(O)CCC2C1=CC(=O)OC1 (stereo partly drawn)	64
CCN(CC)c1ccc(/C=C2\C(=O)NC(=S)N(C)C2=O)o1	-115*
Nc1ccccc1C(=O)OCC(=O)N1CCc2ccccc21	-168*
Fc1ccc(C(OCCN2CCN(CCCc3ccccc3)CC2)c2ccc(F)cc2)cc1	106
CC(=O)OC1CC[C@]2(C#N)[C@H]3CC[C@]4(C)[C@H](C5C=CC(=O)O5)CCC4(O)C3CCC2(O)C1 (stereo partly drawn)	85
N#Cc1ccccc1NC(=O)CN1CC=C(c2ccccc2)CC1	-63*
O=C(C1CC(c2ccccc2O)=NO1)N1CCC2(CC1)OCCO2 (stereo not drawn)	-68*
CN(C)c1ccc(/C=C2/C(=N\O)C3CCN2CC3)cc1	-133*
Cc1ccc(-c2nc3ccc(Cl)cc3n2OC(=O)N(C)C)cc1	-129*
O=C(C1CCN(c2nc3ccc(Br)cc3s2)CC1)N1CCC2(CC1)OCCO2	-80*
Cc1ccc(-n2c(C)nc3cc(Cl)ccc3c2=O)nc1	-117*
Cc1ccc(-c2cc(-c3ccc(C)cc3)[n+](-c3ccccc3)c(-c3ccc(C)cc3)c2)cc1	76
Cc1cc(C(=O)CS(=O)(=O)c2ccccc2)cc(C)c1OC(=O)N(C)C	-71*
O=c1[nH]c(=S)[nH]c(O)c1N=Nc1ccc2c(c1)OCO2	-74*
COc1cc(/C=C(/C)[N+](=O)[O-])ccc1OCc1ccccc1Cl	-134*
CCOc1ccc2nc(N3CCC(C(=O)N4CCC5(CC4)OCCO5)CC3)sc2c1	-82*
CC(=O)Nc1ccccc1C(=O)OCC(=O)c1ccc2c(c1)OCCO2	-62*
Cc1nc2cc(-c3cccc(F)c3)nn2c(C)c1CCC(=O)N1CCC2(CC1)OCCO2	77
CCCCCCCSc1cc(OC)c(CCNC)cc1OC	121
Cc1cc(C(=O)Nc2ccc3c(c2)OCCO3)nn1C(C)(C)C	-136*
Cc1ccc(-c2nn(Cc3ccccc3)cc2C=O)cc1	-138*
CC1CCN(CC(=O)c2ccc3c(c2)OCCO3)CC1	-77*
COc1ccc(O)c2c(=O)c3c(OC)cc4c(c3oc12)C1C=COC1O4 (stereo not drawn)	94
SMILES	aSyn UTR act
NC(Cc1nc2ccccc2[nH]1)c1ccc(Cl)cc1 (stereo not drawn)	-167*
CCCC(=O)Nc1cc(C(=O)N2CCC3(CC2)OCCO3)ccc1S(=O)(=O)c1ccc(C)cc1	35
CCCCCCn1c(=O)c(C(=O)Nc2cnccn2)c(O)c2ccccc21	67
CC1CC(OP(O)(=S)c2ccc(N(C)C)cc2NC(=O)c2cccs2)CC(C)(C)C1 (stereo not drawn)	-113*
CN(C)C(=O)Oc1ccc(C(=O)c2ccccc2)cc1	-68*
C[C@@H]1O[C@@H](O[C@H]2C[C@@H](O)[C@]3(CO)[C@H]4[C@H](O)C[C@]5(C)[C@@H](C6=CC(=O)OC6)CC[C@]5(O)[C@@H]4CC[C@]3(O)C2)[C@H](O)[C@H](O)[C@H]1O	114
N#Cc1cc2c(nc1SCC(=O)Nc1ccc(Cl)cc1)C1CCN2CC1	-159*
Cc1cc(NC(=O)CCl)nn1C	-94*
CC(=O)OC(C)(C)/C=C/C(=O)C(C)(O)C1[C@H](O)C[C@@]2(C)C3CC=C4C(CC[C@@H](O)C4(C)C)[C@]3(CO)C(=O)C[C@]12C (stereo partly drawn)	86
COc1ccc2c(c1)/C(=C/c1cnc[nH]1)C(=O)N2	-62*
CC(=O)Nc1ccccc1C(=O)OCc1ccc(F)cc1	-84*
O=C(c1ccccc1)c1ccc(N=Nc2c(O)[nH]c(=O)[nH]c2=O)cc1	-74*
CCN1C(=O)C(=Cc2ccc(C)s2)C(=O)N(CC)C1=S	-158*
CCCCCCn1c(=O)c(C(=O)Nc2ncccc2O)c(O)c2ccccc21	92
Cn1cnc([N+](=O)[O-])c1Sc1ccc([N+](=O)[O-])cc1	-66*
Cc1cc(C(=O)CS(=O)c2ccc(F)cc2)cc(C)c1OC(=O)N(C)C (stereo not drawn)	-68*
CC1(C)CN=C(Nc2nc3ccccc3s2)S1	-118*
O=c1nc(/C=C/c2ccc(Cl)cc2Cl)cc(C(F)(F)F)[nH]1	-64*
CN1C(=O)NC(=O)C(C)(C2=CCCCC2)C1=O (stereo not drawn)	-71*
CCCCCCCCCCCCCCCC[N+](C)(C)C	98
CCCCCn1c(=O)c(C(=O)Nc2ccccn2)c(O)c2ccccc21	65
O=C(Nc1cccc(Cl)c1)OC1CN2CCC1CC2 (stereo not drawn)	-64*
CCC1(OC(=O)CN)C(=O)OCc2c1cc1n(c2=O)Cc2cc3ccccc3nc2-1 (stereo not drawn)	103
Cc1ccc(-c2cc(-c3ccccc3)cc(-c3ccccc3)[n+]2-c2ccccc2)cc1	85
O=C(c1cc2c(s1)-c1ccccc1OC2)N1CCC2(CC1)OCCO2	-129*
SMILES	aSyn UTR act
O=C(NC1(C(F)(F)F)Oc2ccc(Cl)cc2O1)N1CCC2(CC1)OCCO2 (stereo not drawn)	-73*
Cc1ccc(N2C(=O)NC(=O)/C(=C/c3cnn(-c4ccc(C)cc4)c3)C2=O)cc1	-72*
C[C@H]1C[C@@H](C)C(=O)[C@@H]([C@H](O)CC2CC(=O)NC(=O)C2)C1	97
Cc1ccc2nc(N3CCC(C(=O)N4CCC5(CC4)OCCO5)CC3)sc2c1	-78*
CC1CCN(CC(=O)c2ccccc2Cl)CC1	-134*
CCn1c(NN=O)nc2ccccc21	74
Nc1cc2nc3ccccc3nc2cc1N	-64*
CC(=O)Nc1ccc(OC(=O)N2CCCCC2)cc1	69
O=Cc1cn(Cc2cccc([N+](=O)[O-])c2)c2ccccc12	94
O=C(Nc1ccc(Cl)cc1)OC1CN2CCC1CC2 (stereo not drawn)	-114*
COC(=O)C1=C(c2cc3ccccc3o2)C[C@@H]2CC[C@H]1N2C(=O)N1CCCCC1	66
COc1ccc(-c2nc3ccccc3c(=O)o2)cc1	-65*
COc1ccc(OC)c(/C=N/OC(=O)Nc2ccc(Cl)cc2)c1	-63*
CCN(CC)C(=O)c1ccc(NC(=O)Nc2ccccc2F)cc1	59
N=C1c2ccccc2CN1CC(=O)c1ccccc1	-186*
CN(C)C(=O)Oc1cccc(-c2cn3cc(Cl)ccc3n2)c1	-82*
COc1cccc(OC)c1C1=NCC(=O)Nc2c1oc1ccc(Br)cc21	59
CCN(CC)c1ccc(C=C2C(=O)N(C)C(=S)N(C)C2=O)o1	-86*
Cc1ccc(-c2nc(N3CCOCC3)s[n+]2-c2ccccc2)cc1	-233*
COC(=O)c1nc(-c2ccc3c(n2)C(=O)C(N)=C(OC)C3=O)c(N)c(-c2ccc(OC)c(OC)c2O)c1C	97
CCC(=Nc1cc(OC)ccc1OC)c1c(O)[nH]c(=O)[nH]c1=O	71
Cc1cc(C(=O)Nc2ccccc2)nn1C(C)(C)C	-112*
O=C1NC(=O)N(Cc2ccccc2)C(=O)/C1=C/C=C/c1ccco1	-296*
CCCCCCOC(=O)c1ccccc1N	-136*
